Reference: PubChem BioAssay (Tox21)
Inconclusive results are not listed. Active and inactive are the calls of the source. Calls follow the shape of the dose curve; as a rule, active = well fitted cell-killing curve with a large enough effect in the repeat runs; inconclusive = weak or mixed curves, or effect the other way; inactive = flat fitted curve, though single readings scatter.

Assay: cAMP Responsive Elements (CRE) small molecule agonists, cell-based qHTS assay: qHTS cell viability counter screen (AID 2060914); also: nearly all actives have a fitted effect of over 50% in size
Conditions: CRE-bla HEK293T viability, CellTiter-Glo luminescence, 5 h; series mostly up to 92.4 µM; activity change, negative = cytotoxicity: at the top concentration
Outline: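 Cytotoxicity was measured as ATP luminescence (CellTiter-Glo, 30 min at room temperature) in the same wells as the CRE-bla FRET read-out. HEK293T CRE-bla cells had 3 h compound exposure at 37C/5% CO2.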
% is scaled to controls: 0 for no effect and ±100 for the full control effect; potency is read from the fitted curve at half-maximal effect.

Structure (SMILES) | Potency | activity change, negative = cytotoxicity
CCCCOCCOCCO | inactive | –
O=C(c1ccccc1)C1CCCCC1 | – | 7.05% (inactive)
CN(C[C@@H](CC[N+]12CCC(C3CCCCC3)(CC1)CC2)c1ccc(Cl)c(Cl)c1)C(=O)c1cc(C(F)(F)F)cc(C(F)(F)F)c1 | – | -0.0559% (inactive)
CCN(CC)c1ccc(C(=C2C=CC(=[N+](CC)CC)C=C2)c2cc(S(=O)(=O)O)ccc2S(=O)(=O)[O-])cc1 | – | -13.7% [at 42.5 µM] (inactive)
NCCS | – | 5.1% [at 42.5 µM] (inactive)
CCCCCOc1ccc(C2SC(=O)NC2=O)cc1OCC (stereo not drawn) | – | -11.4% [at 42.5 µM] (inactive)
CCCCCCCCCCCCCCC(=O)O | – | -4.44% (inactive)
CCCCCCC(CCCCCCCCCCC(=O)OCC(COC(C)=O)OC(C)=O)OC(C)=O (stereo not drawn) | – | 6.95% [at 42.5 µM] (inactive)
C(=C\c1ccccc1)/c1ccccc1 | – | -8.18% (inactive)
COc1ccc(OC)c(N=Nc2c(O)ccc3ccccc23)c1 | – | 4.79% (inactive)
CC(C)(C)CC(C)(C)c1ccc(OCCO)cc1 | – | -29.5% (inactive)
CC(C)C(=O)OCCc1ccccc1 | – | 9.62% (inactive)
CC(C)CCCCCOC(=O)CS | – | -3.24% (inactive)
O=P(OC(CCl)CCl)(OC(CCl)CCl)OC(CCl)CCl | inactive | –
C=COCC1CCC(COC=C)CC1 (stereo not drawn) | – | 9.19% (inactive)
CCO[Si](C)(C)OCC | – | -1.44% (inactive)
CN/C(=C\[N+](=O)[O-])NCCSCc1csc(CN(C)C)n1 | inactive | –
CCN(Cc1cccc(S(=O)(=O)O)c1)c1ccc(C(=C2C=CC(=[N+](CC)Cc3cccc(S(=O)(=O)O)c3)C=C2)c2ccccc2S(=O)(=O)[O-])cc1 | 38.7 µM (active) | –
